Test results as given in PubChem BioAssay (Tox21).
Inconclusive results are not listed. Where a call stands in place of a potency, no number is given. Calls of active or inactive are those of the source. Unless noted, calls follow the shape of the full dose curve.

Assays:
[1] = Nuclear factor erythroid 2-related factor 2/antioxidant responsive element (Nrf2/ARE) small molecule agonists: qHTS cell viability counter screen in human keratinocytes (AID 1919968; active = well fitted curve in the direction sought with a large enough effect in the repeat runs; an effect the other way counts as inactive or inconclusive; also: nearly all actives have a fitted effect of over 55% in size; also: potency is read from the fitted curve at half-maximal effect)
Procedure, shortened: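 Viability counter-screen: KeratinoSens reporter cells, DMSO-delivered compounds, 23 h at 37 C, CellTiter-Fluor fluorescence.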

[2] = Nuclear factor erythroid 2-related factor 2/antioxidant responsive element (Nrf2/ARE) small molecule agonists: luciferase reporter gene qHTS assay in human keratinocytes (AID 1919969); also: nearly all actives have a fitted effect of over 35% in size; also: potency is read from the fitted curve at half-maximal effect
[3] = target: Gonadotropin-releasing hormone receptor (Homo sapiens) (UniProt P30968); experiment: Human gonadotropin-releasing hormone receptor (GnRHR) small molecule agonists, calcium flux assay in GnRHR-HEK293 cells (AID 1920063); also: nearly all actives have a fitted effect of over 35% in size; also: potency is read from the fitted curve at half-maximal effect
Sequence of Gonadotropin-releasing hormone receptor (Homo sapiens) (P30968 whole entry, looked up): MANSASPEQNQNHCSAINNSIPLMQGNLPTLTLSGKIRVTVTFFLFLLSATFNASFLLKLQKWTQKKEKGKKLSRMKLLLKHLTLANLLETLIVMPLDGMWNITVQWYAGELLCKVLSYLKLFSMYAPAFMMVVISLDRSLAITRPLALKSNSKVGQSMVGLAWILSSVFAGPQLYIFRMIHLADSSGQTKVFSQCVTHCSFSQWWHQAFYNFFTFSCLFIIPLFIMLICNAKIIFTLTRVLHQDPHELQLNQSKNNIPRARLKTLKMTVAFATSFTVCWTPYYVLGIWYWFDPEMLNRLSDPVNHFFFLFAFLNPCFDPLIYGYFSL
Procedure, shortened: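 Tox21-format agonist screen using human GnRHR-expressing HEK293 cells and a fluorescent calcium dye; kinetic 3-min fluorescence reading after compound addition, 15-point concentration series run in triplicate.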

[4] = G protein-coupled receptor (GPCR) small molecule agonists, calcium flux assay: HEK293 wild type cell line counter screen (AID 1920065)
Procedure, shortened: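 In this agonist-mode screen, ATP is the positive control and DMSO the vehicle. Cells grow 18 h before a 1 h dye incubation at 37 C; signal is taken at Ex/Em 480/540 over 3 min.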

[5] = p53 small molecule agonists, cell-based qHTS assay with human liver microsomes (AID 1963577);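 also: p53 response element beta-lactamase reporter cells with liver microsomes plus NADPH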
Procedure, shortened: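 With metabolic activation: human liver microsomes (0.5 mg/mL final) plus NADPH (0.5 mg/mL final) added alongside compounds to p53RE-bla cells; 16 h 37 C exposure; beta-lactamase read by LiveBLAzer fluorescence.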

[6] = p53 small molecule agonists, cell-based qHTS assay with rat liver microsomes (AID 1963578)
Procedure, shortened: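 Metabolic activation by rat liver microsomes and NADPH, each 0.5 mg/mL final, added right after compounds to p53RE-bla reporter cells (4,000/well, plated 5 h earlier). 16 h at 37 C, then LiveBLAzer substrate for 2 h at room temperature in the dark; fluorescence read-out.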

[7] = p53 small molecule agonists, cell-based qHTS assay with human liver microsomes: qHTS cell viability counter screen (AID 1963579); also: nearly all actives have a fitted effect of over 45% in size; also: potency is read from the fitted curve at half-maximal effect
Procedure, shortened: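 Metabolic activation used human liver microsomes and NADPH, both 0.5 mg/mL final, over 16 hours at 37 C on p53RE-bla cells (4,000/well). Cytotoxicity measured by CellTiter-Glo luminescence, 30 min at room temperature.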

[8] = p53 small molecule agonists, cell-based qHTS assay with rat liver microsomes: qHTS cell viability counter screen (AID 1963580); also: nearly all actives have a fitted effect of over 45% in size; also: potency is read from the fitted curve at half-maximal effect
Procedure, shortened: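 Viability is assessed in parallel with the p53 reporter read: HCT-116 p53RE-bla cells receive compounds plus rat microsomes and NADPH (0.5 mg/mL final apiece), incubate 16 h at 37 C, and then CellTiter-Glo luminescence is recorded.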

[9] = p53 small molecule agonists, cell-based qHTS assay: qHTS cell viability counter screen (AID 1963581); also: nearly all actives have a fitted effect of over 45% in size; also: potency is read from the fitted curve at half-maximal effect
Procedure, shortened: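 Compounds are pinned onto HCT-116 p53RE-bla cells and left 16 h at 37 C. Following the reporter FRET read, ATP is quantified by CellTiter-Glo luminescence after 30 min at room temperature.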

[10] = target: 5-hydroxytryptamine receptor 2A (Homo sapiens) (UniProt P28223); experiment: 5-hydroxytryptamine receptor 2A (HTR2A) small molecule antagonists, cell-based qHTS assay (AID 1963586); also: nearly all actives have a fitted effect of over 45% in size; also: potency is read from the fitted curve at half-maximal effect
Sequence of 5-hydroxytryptamine receptor 2A (Homo sapiens) (P28223 whole entry, looked up): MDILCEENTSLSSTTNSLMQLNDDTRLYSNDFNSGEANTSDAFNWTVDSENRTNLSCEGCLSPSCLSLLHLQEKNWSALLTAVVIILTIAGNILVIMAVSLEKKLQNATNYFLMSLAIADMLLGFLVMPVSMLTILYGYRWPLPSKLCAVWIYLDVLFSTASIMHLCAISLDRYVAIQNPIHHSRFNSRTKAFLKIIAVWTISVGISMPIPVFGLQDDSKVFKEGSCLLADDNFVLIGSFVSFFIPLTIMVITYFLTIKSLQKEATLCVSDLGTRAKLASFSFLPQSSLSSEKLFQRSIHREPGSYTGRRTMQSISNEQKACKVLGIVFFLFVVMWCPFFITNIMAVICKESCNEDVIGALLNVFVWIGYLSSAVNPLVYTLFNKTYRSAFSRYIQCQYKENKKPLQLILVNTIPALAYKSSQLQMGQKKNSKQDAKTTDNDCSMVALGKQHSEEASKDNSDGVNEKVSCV
Procedure, shortened: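 Antagonist-mode intracellular calcium assay: DOI (4 nM) added after 5 min compound pre-incubation at room temperature to dye-loaded HTR2A-CHO cells. Fluorescence followed for 3 min, sampled every second.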

[11] = target: 5-hydroxytryptamine receptor 2A (Homo sapiens) (UniProt P28223); experiment: 5-hydroxytryptamine receptor 2A (HTR2A) small molecule agonists, cell-based qHTS assay (AID 1963587); also: nearly all actives have a fitted effect of over 30% in size; also: potency is read from the fitted curve at half-maximal effect
Procedure, shortened: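 CHO cells stably expressing human HTR2A, plated 18 h, loaded with calcium dye 1 h at 37 C. Agonist mode: compounds added and intracellular calcium fluorescence recorded kinetically for 2 min at 1 sec intervals.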

[12] = target: Muscarinic acetylcholine receptor M1 (Homo sapiens) (UniProt P11229); experiment: Cholinergic receptor muscarinic 1 (CHRM1) small molecule antagonists, cell-based qHTS assay (AID 1963588); also: nearly all actives have a fitted effect of over 40% in size
Sequence of Muscarinic acetylcholine receptor M1 (Homo sapiens) (P11229 whole entry, looked up): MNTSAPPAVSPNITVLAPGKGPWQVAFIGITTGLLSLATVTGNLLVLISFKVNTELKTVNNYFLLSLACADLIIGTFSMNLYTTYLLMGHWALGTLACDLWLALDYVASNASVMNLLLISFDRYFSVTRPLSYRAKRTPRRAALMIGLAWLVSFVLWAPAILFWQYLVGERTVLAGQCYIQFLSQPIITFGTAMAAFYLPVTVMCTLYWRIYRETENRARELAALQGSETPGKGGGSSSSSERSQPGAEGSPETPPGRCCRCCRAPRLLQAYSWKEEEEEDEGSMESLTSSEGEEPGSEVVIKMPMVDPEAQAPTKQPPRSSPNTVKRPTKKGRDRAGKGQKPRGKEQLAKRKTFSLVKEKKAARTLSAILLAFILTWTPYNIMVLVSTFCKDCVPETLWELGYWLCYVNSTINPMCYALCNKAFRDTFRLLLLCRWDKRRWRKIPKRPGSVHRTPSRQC
Procedure, shortened: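 CHRM1-CHO calcium-flux assay, antagonist mode. Cells were seeded 18 h, dye-loaded 1 h at 37 C and given compound for 5 min at RT, then acetylcholine was added at 50nM. FDSS fluorescence was read 3 min; 15 concentrations, three runs.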

[13] = target: Muscarinic acetylcholine receptor M1 (Homo sapiens) (UniProt P11229); experiment: Cholinergic receptor muscarinic 1 (CHRM1) small molecule agonists, cell-based qHTS assay (AID 1963589); also: nearly all actives have a fitted effect of over 35% in size
Procedure, shortened: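 Stable CHRM1-CHO cells (human receptor) were incubated 18 h, dye-loaded for 1 h at 37 C and exposed to test compounds for agonist activity, with calcium-dependent fluorescence followed kinetically.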

[14] = cAMP Responsive Elements (CRE) small molecule antagonists, cell-based qHTS assay (AID 1963591; active = well fitted inhibition curve with a large enough effect in the signal ratio in the repeat runs, not every such curve was filed as active; the % refers to the signal ratio)
Procedure, shortened: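 qHTS in CRE-bla HEK 293T cells: compound in DMSO, then 0.25 uM NKH477 (final), 3 h at 37 °C/5% CO2; beta-lactamase FRET read-out after 2 h substrate incubation.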

[15] = target: Beta-2 adrenergic receptor (Homo sapiens) (UniProt P07550); experiment: Adrenergic beta2 receptor (ADRB2) small molecule agonists, cell-based qHTS assay (AID 1963593);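 also: CHO cells stably overexpressing human ADRB2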
Sequence of Beta-2 adrenergic receptor (Homo sapiens) (P07550 whole entry, looked up): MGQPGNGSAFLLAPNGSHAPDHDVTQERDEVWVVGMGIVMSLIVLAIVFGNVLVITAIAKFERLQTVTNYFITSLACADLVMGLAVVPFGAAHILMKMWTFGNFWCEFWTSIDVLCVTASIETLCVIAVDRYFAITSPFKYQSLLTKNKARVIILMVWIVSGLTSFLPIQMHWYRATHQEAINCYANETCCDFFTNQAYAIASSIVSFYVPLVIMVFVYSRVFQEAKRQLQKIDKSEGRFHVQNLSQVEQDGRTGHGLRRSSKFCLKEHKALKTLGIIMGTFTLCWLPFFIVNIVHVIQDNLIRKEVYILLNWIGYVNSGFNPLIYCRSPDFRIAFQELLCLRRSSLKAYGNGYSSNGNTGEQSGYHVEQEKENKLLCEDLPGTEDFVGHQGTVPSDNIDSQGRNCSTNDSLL
Procedure, shortened: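 CHO cells stably over-expressing ADRB2 were plated overnight at 37C, then dosed with compounds plus a stimulation mix containing 100uM IBMX and 25uM Ro-20-1724 for 0.5hr at room temperature. cAMP was measured by HTRF competition, 1hr.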

[16] = target: D(2) dopamine receptor (Homo sapiens) (UniProt P14416); experiment: Dopamine D2 receptor (DRD2) small molecule agonists, cell-based qHTS assay (AID 1963594); also: nearly all actives have a fitted effect of over 35% in size
Sequence of D(2) dopamine receptor (Homo sapiens) (P14416 whole entry, looked up): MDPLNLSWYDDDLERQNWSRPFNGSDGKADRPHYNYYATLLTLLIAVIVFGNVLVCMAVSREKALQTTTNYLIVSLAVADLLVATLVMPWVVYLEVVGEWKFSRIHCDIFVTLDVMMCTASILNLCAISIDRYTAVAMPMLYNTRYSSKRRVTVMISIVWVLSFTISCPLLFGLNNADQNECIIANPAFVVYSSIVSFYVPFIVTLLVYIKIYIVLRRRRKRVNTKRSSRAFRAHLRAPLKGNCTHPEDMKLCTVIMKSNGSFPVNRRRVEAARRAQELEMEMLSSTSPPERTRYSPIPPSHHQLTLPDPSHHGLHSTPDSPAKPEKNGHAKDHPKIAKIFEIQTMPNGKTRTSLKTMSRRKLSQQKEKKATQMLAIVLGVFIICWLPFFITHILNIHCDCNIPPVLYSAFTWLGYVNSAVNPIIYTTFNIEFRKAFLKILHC
Procedure, shortened: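 HEK293 cells stably expressing human DRD2, pre-treated with PDE inhibitor Ro20-1724 (0.1 mM final) and compound 10 min at room temperature, then stimulated with NKH477 (200nM […]) for 30 min. cAMP read by HTRF (665/620 nm).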

[17] = cAMP Responsive Elements (CRE) small molecule agonists, cell-based qHTS assay (AID 1963590)
Procedure, shortened: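 FRET-based beta-lactamase readout (LiveBLAzer B/G, 2 h RT) quantified CRE activation in HEK 293T CRE-bla cells after 3 h treatment with DMSO-dissolved compounds.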

[18] = target: Beta-2 adrenergic receptor (Homo sapiens) (UniProt P07550); experiment: Adrenergic beta2 receptor (ADRB2) small molecule antagonists, cell-based qHTS assay (AID 1963592); also: nearly all actives have a fitted effect of over 50% in size; also: potency is read from the fitted curve at half-maximal effect
Procedure, shortened: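 Cells (CHO, stable ADRB2 overexpression) incubated 18-20hr at 37C; compounds added from DMSO; agonist mix (1nM isoproterenol, 100uM IBMX, 25uM Ro-20-1724) added; 0.5hr RT; d2-cAMP and anti-cAMP-cryptate added; 1hr RT; 665/615 nm read.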

[19] = target: D(2) dopamine receptor (Homo sapiens) (UniProt P14416); experiment: Dopamine D2 receptor (DRD2) small molecule antagonists, cell-based qHTS assay (AID 1963595; active = well fitted inhibition curve with a large enough effect in the signal ratio in the repeat runs, with a control signal flat; the % refers to the signal ratio; also: potency is read from the fitted curve at half-maximal effect)
Procedure, shortened: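 Antagonist mode in DRD2-HEK293 cells: after compound addition with 0.1 mM Ro20-1724, cells received quinpirole (12 nM) and NKH477 (200 nM) for 30 min at room temperature; HTRF cAMP read after 1 h detection.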

[20] = target: KiSS-1 receptor (Homo sapiens) (UniProt Q969F8); experiment: Human kisspeptin (KISS1R) small molecule agonists, calcium flux assay in KISS1R-HEK293 cells (AID 1920064; active = well fitted curve in the direction sought with a large enough effect in the repeat runs; an effect the other way counts as inactive or inconclusive)
Sequence of KiSS-1 receptor (Homo sapiens) (Q969F8 whole entry, looked up): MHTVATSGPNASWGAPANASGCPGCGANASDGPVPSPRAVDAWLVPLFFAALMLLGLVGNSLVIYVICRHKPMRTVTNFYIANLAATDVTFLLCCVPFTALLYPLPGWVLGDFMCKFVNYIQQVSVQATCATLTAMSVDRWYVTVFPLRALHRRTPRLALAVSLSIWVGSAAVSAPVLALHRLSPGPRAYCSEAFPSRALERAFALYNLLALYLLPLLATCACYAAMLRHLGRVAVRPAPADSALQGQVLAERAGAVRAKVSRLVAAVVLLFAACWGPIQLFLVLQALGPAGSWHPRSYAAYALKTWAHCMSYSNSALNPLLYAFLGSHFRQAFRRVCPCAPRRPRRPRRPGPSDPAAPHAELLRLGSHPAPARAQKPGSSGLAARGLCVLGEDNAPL
Procedure, shortened: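 Intracellular calcium mobilization in KISS1R-HEK293 cells was recorded by fluorescence (Ex/Em 480/540) for 3 min following compound addition to cells pre-loaded 1 h with calcium dye.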

| Structure (SMILES) | Potency [1] | Potency [2] | Potency [3] | Potency [4] | Potency [5] | Potency [6] | Potency [7] | Potency [8] | Potency [9] | Potency [10] | Potency [11] | Potency [12] | Potency [13] | Potency [14] | Potency [15] | Potency [16] | Potency [17] | Potency [18] | Potency [19] | Potency [20] |
| --- | --- | --- | --- | --- | --- | --- | --- | --- | --- | --- | --- | --- | --- | --- | --- | --- | --- | --- | --- | --- |
| O=C(OC1CCCCC1)c1ccccc1C(=O)OC1CCCCC1 | inactive | inactive | inactive | inactive | inactive | inactive | inactive | inactive | inactive | inactive | inactive | inactive | inactive | inactive | inactive | inactive |  |  |  |  |
| CCCCCCCCCCCCCN1CC(C)OC(C)C1 (configuration not stated) | inactive | inactive | inactive | inactive | inactive | inactive | inactive | inactive | inactive | inactive | inactive |  | inactive | inactive | inactive | inactive | inactive | inactive | inactive |  |
| ClCBr | inactive | inactive | inactive |  |  |  |  | inactive | inactive |  | inactive | inactive | inactive | inactive |  | inactive | inactive | inactive | inactive | inactive |
| N[C@@H]1C[C@H]1c1ccccc1 | inactive | inactive | inactive |  |  | inactive |  | inactive |  | inactive | 8.49 µM (active) | inactive | inactive |  | inactive | inactive | inactive | inactive |  | inactive |
| CCOC(=O)NC(=S)Nc1ccccc1NC(=S)NC(=O)OCC | inactive | 54.5 µM (active) | inactive | inactive | inactive | inactive | inactive |  |  | inactive | inactive | inactive | inactive |  | inactive |  |  | inactive | inactive |  |
| O=C(O)C(F)(F)C(F)(F)C(F)(F)C(F)(F)C(F)(F)C(F)(F)C(F)(F)C(F)(F)C(F)(F)F | inactive | inactive | inactive | inactive | inactive | inactive | inactive | inactive | inactive | inactive | inactive | inactive | inactive | inactive |  |  | inactive | inactive | inactive |  |
| CCCCCCCCCCCCCC[P+](CCCCCC)(CCCCCC)CCCCCC (tested in a mixture with another compound) | 6.86 µM (active) | inactive | inactive | inactive | inactive | inactive |  | 16.2 µM (active) | 14.5 µM (active) | inactive | inactive | inactive |  |  |  | inactive |  | inactive | 54.5 µM (active) |  |
| CCOc1ccc(C(C)(C)COCc2cccc(Oc3ccccc3)c2)cc1 | inactive | inactive | inactive |  |  | inactive | inactive | inactive |  | inactive | inactive | inactive | inactive | inactive |  | inactive | inactive | inactive | inactive | inactive |
| CCC[CH2][Sn]([CH2]CCC)([CH2]CCC)[O]C(=O)c1ccccc1 | 1.09 µM (active) | 0.969 µM (active) | 4.9 µM (active) | inactive | inactive | inactive | 3.24 µM (active) | 4.58 µM (active) | 1.62 µM (active) | 1.33 µM (active) |  |  |  |  |  | inactive |  | 0.864 µM (active) | 4.86 µM (active) |  |
| CC(=O)CCc1ccc2c(c1)OCO2 | inactive | inactive | inactive | inactive | inactive | inactive | inactive |  | inactive | inactive | inactive | inactive | inactive | inactive | inactive | inactive | inactive | inactive | inactive |  |
| CSc1ccc(C(=O)C(C)(C)N2CCOCC2)cc1 | inactive | inactive | inactive | inactive | inactive |  | inactive | inactive | inactive |  | inactive | inactive | inactive |  |  | inactive | inactive | inactive | inactive |  |
| CC(O)CCl (configuration not stated) | inactive | inactive | inactive |  |  |  | inactive | inactive | inactive | inactive | inactive | inactive | inactive | inactive |  | inactive | inactive | inactive | inactive | inactive |
| COc1ccc([N+](=O)[O-])cc1O | inactive | inactive | inactive | inactive |  | inactive | inactive | inactive | inactive | inactive | inactive | inactive | inactive |  | inactive | inactive | inactive | inactive | inactive |  |
